PubChem BioAssay (NCI)
About 83,000 compounds went through this panel and 20% of them were active in at least one assay; those are over-represented in the sample as a whole.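 A percent growth of 40 corresponds to 60% growth inhibition; 0 means no net growth; -100 means all cells died. Active threshold: below 10.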

Legend:
Test in all cases: NCI-60 one-dose screen, 48 h (100 = growth as untreated, 0 = no growth, -100 = all killed)
Conditions in all cases: 10 µM unless noted
NCI-H23 lung = tested on: NCI-H23 lung
NCI-H226 lung = tested on: NCI-H226 lung
HOP-62 NSCLC = tested on: HOP-62 NSCLC
NCI-H460 lung = tested on: NCI-H460 lung
HOP-92 NSCLC = tested on: HOP-92 NSCLC
NCI-H522 lung = tested on: NCI-H522 lung
A549/ATCC NSCLC = tested on: A549/ATCC NSCLC
786-0 renal = tested on: 786-0 renal
COLO 205 colon = tested on: COLO 205 colon

Measured: growth

O=C1C=CC(n2cc(F)c(=O)[nH]c2=O)O1 (stereo unspecified)
inactive: NCI-H23 lung 65.2% | NCI-H226 lung 86% | HOP-62 NSCLC 79.5% | NCI-H460 lung 19.4% | HOP-92 NSCLC 112% | NCI-H522 lung 76.2% | A549/ATCC NSCLC 50.7% | 786-0 renal 70.9% | COLO 205 colon 59.4%

O=C1c2ccccc2C(c2ccccc2)C1c1ccccc1 (stereo unspecified)
inactive: NCI-H23 lung 91% | NCI-H226 lung 101% | HOP-62 NSCLC 98.6% | NCI-H460 lung 95.8% | HOP-92 NSCLC 80.2% | NCI-H522 lung 86.2% | A549/ATCC NSCLC 91.3% | 786-0 renal 107% | COLO 205 colon 101%

COc1ccc2oc3c(ccc[n+]3C)c(=O)c2c1
inactive: NCI-H23 lung 105% | NCI-H226 lung 98.3% | HOP-62 NSCLC 80.5% | NCI-H460 lung 108% | HOP-92 NSCLC 94.7% | NCI-H522 lung 82.7% | A549/ATCC NSCLC 84% | 786-0 renal 105% | COLO 205 colon 98.6%

CN(C)CC(CN(C)C)C(O)c1ccccc1 (stereo unspecified)
inactive: NCI-H23 lung 106% | NCI-H226 lung 96.6% | HOP-62 NSCLC 91.4% | NCI-H460 lung 112% | HOP-92 NSCLC 97.9% | NCI-H522 lung 76.4% | A549/ATCC NSCLC 91.5% | 786-0 renal 96.6% | COLO 205 colon 110%
